OvCa metastasis: ovarian cancer metastasis inhibition, 3D TME model. SKOV3ip1-GFP adhesion/invasion on 3D omental model, fluorescence. Potency, µM (top dose mostly 45.8 µM), usual class: inhibitors. 0.1% of 46,000 active; further: nearly all actives have a fitted effect of over 65% in size
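A 3D layer of primary human omental fibroblasts, mesothelial cells, fibronectin and collagen I, grown 48 hr, received SKOV3ip1-GFP cells in serum-free medium plus compounds at 0.36-46 umol/L. After 2 hr RT and 16 hr 37 C, fixed adherent GFP cells were counted; normalized to DMSO and tomatine.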
S16 viability: cytotoxicity in S16 Pmp22-F2sN Schwann cells | S16 Pmp22-F2sN Schwann cells viability, CellTiter-Glo, 24 h | Potency, µM (titrated, usually from 57.5 µM), hits mostly cytotoxic | 0.48% of 43,000 active | AID 1508642; further: nearly all actives have a fitted effect of over 65% in size
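S16 Schwann cells carrying the Pmp22-F2sN reporter, seeded in 1536-well format, were exposed to library compounds for 24 h at 37C. Viability was read as CellTiter-Glo luminescence after 15 min at room temperature.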
p53null 32C kill: selectivity test: cytotoxicity in p53 null cells, permissive temperature. H1299-neo p53 null cells, ATP luminescence, 24 h, 32C. 0.62% of 55,000 active. Potency, µM (highest dose often 46.1 µM), hits mostly cytotoxic; further: nearly all actives have a fitted effect of over 55% in size
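Cytotoxicity: H1299-neo (no p53), 32C, 24 h treatment. Concentrations up to 46 uM. Readout cellular ATP, luminescence. Normalization to DMSO basal and tamoxifen 100 uM maximal kill.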
PMP22 txn prim: modulators of PMP22 gene transcription in S16 Schwann cells; S16 Pmp22-F2sN Schwann cells (luciferase reporters placed in the Pmp22 gene), FLuc/NLuc coincidence luminescence, 24 h; AID 1508649; Potency, µM (top dose mostly 57.5 µM), usual class: inhibitors; 2% of 43,000 active; active means clear falling dose curves in both reporters; inconclusive means both reporters move, but less clearly or upward; inactive means either reporter flat; the % is the NLuc reporter signal
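Transcriptional readout in edited S16(c9) cells: two luciferases reported from the Pmp22 locus, measured in turn after 24 h compound incubation.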
pS6 MEF inh: reduces mTORC1 signaling in Tsc2 and p53 null MEF cells | Tsc2-/- p53-/- MEF, phospho-rpS6 immunofluorescence/PI, 24 h | Potency, µM (doses to about 38.3 µM), hits mostly inhibitors | 0.78% of 44,000 active; further: nearly all actives have a fitted effect of over 50% in size
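Read-out: phospho-S6 Alexa-488 intensity over PI intensity per well, scored as % active cells using thresholds from rapamycin (7.5 nM) and DMSO controls. Tsc2-/-, p53-/- MEFs exposed to compound for 24 h; PI cell count recorded as viability.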
p53null 39C kill: selectivity test: cytotoxicity in p53 null cells, nonpermissive temperature; H1299 p53-null (neo) cells, 39C, ATPlite viability, 24 h; Potency, µM (highest dose often 46.1 µM), hits mostly cytotoxic; 0.97% of 55,000 active; further: nearly all actives have a fitted effect of over 50% in size
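Cells seeded at 600/well, 37C overnight. Compound added (up to 46 uM), plates shifted to 39C for 24 hr. ATPlite added, luminescence read after 20 min at room temperature.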
Numbers stand for hits. The list is not random: actives were taken first. Their share in the collection is about 3.1%. Unless noted, the call rests on the fitted dose curve; in most records, active means well fitted curve in the direction sought with a large enough effect; inconclusive means small, poorly fitted or top-dose-only effect, or another doubt; inactive means no such curve, though single readings can be large; an effect the other way counts as inactive or inconclusive.

C#CCN1C(=O)C(O)(CC(=O)c2ccc(OC)c(OC)c2)c2cc(Br)ccc21 (stereo unspecified) was read as OvCa metastasis inconclusive, S16 viability inconclusive, p53null 32C kill inactive, PMP22 txn prim inconclusive, pS6 MEF inh 5.21µM and p53null 39C kill inconclusive.
CCc1ccc(C2CC(=O)c3c([nH]c(C(=O)OCCOc4ccccc4)c3C)C2)cc1 (stereo unspecified) was read as OvCa metastasis inconclusive, S16 viability inconclusive, p53null 32C kill inactive, PMP22 txn prim 15µM, pS6 MEF inh 5.2µM and p53null 39C kill inconclusive.
Screening O=C(N/N=C\c1cc(Cl)ccc1O)c1ccc(S(=O)(=O)N2CCCCC2)cc1 returned p53null 32C kill 7.1µM.
For CN(Cc1ccccc1)C(=O)c1cccc(NC(=O)c2nsc3ccccc23)c1 the results were OvCa metastasis inactive, S16 viability inactive, p53null 32C kill inconclusive, PMP22 txn prim inconclusive, pS6 MEF inh inactive and p53null 39C kill 14.1µM.
Screening COc1ccccc1NC(=O)C1=C(C)Nc2nc(SCc3cc(C)ccc3C)nn2C1c1ccccc1 (stereo unspecified) returned OvCa metastasis inactive, S16 viability 10µM, p53null 32C kill inactive, PMP22 txn prim 17µM, pS6 MEF inh inactive and p53null 39C kill inactive.
`COc1ccc(C(=O)Nc2cc(-c3nc4ccccc4s3)ccc2OC)cc1` gave OvCa metastasis inconclusive, S16 viability inconclusive, p53null 32C kill inactive, PMP22 txn prim inconclusive, pS6 MEF inh 16µM and p53null 39C kill inactive.
For C[C@]12C=CC(=O)C=C1CC[C@@H]1[C@@H]2[C@@H](O)C[C@@]2(C)[C@@H]1CC[C@]2(O)C(=O)CO the results were OvCa metastasis inactive.
For COc1cc(C2CC(=O)c3c([nH]c(C(=O)OCc4ccc(C)cc4)c3C)C2)cc(OC)c1OC (stereo unspecified) the results were OvCa metastasis inactive, S16 viability inactive, p53null 32C kill inactive, PMP22 txn prim inconclusive, pS6 MEF inh inactive and p53null 39C kill inconclusive.
For O=C(/C(C=Nc1ccc(Br)cc1)=C(/O)c1ccco1)C(F)(F)F the results were p53null 32C kill 5µM and p53null 39C kill inconclusive.
CCN(C(=O)Cn1c(=O)n(Cc2ccc3c(c2)OCO3)c(=O)c2ccc(C(=O)NC3CCCCC3)cc21)c1cccc(C)c1 was read as OvCa metastasis inactive, S16 viability inactive, p53null 32C kill inactive, PMP22 txn prim inactive, pS6 MEF inh inactive and p53null 39C kill inactive.
For CCN(CC)c1ccc(NC(=O)CSc2nc(-c3cccs3)cc(C(F)(F)F)n2)cc1 the results were OvCa metastasis inactive, S16 viability inactive, p53null 32C kill inactive, PMP22 txn prim inconclusive, pS6 MEF inh inactive and p53null 39C kill inactive.
`CCCN1C(=O)C(O)(CC(=O)c2ccc(CC)cc2)c2ccccc21` (stereo unspecified) gave OvCa metastasis inactive, S16 viability inactive, p53null 32C kill inactive, PMP22 txn prim inactive, pS6 MEF inh 14.7µM and p53null 39C kill inactive.
`CCOC(=O)Cc1c(C)nc2c(-c3ccc(OC)c(OC)c3)c(C)nn2c1C` gave OvCa metastasis inactive, S16 viability inconclusive, p53null 32C kill inactive, PMP22 txn prim 13.5µM, pS6 MEF inh inactive and p53null 39C kill inconclusive.
Screening CCC(CO)Nc1ncnc2c1cnn2-c1ccc(C)cc1 (stereo unspecified) returned OvCa metastasis inactive, S16 viability inactive, p53null 32C kill 15.8µM, PMP22 txn prim inconclusive, pS6 MEF inh inactive and p53null 39C kill inactive.
`CCn1c(CN2CCCCC2)nc2cc(NC(=O)c3ccccc3[N+](=O)[O-])ccc21` gave OvCa metastasis inactive, S16 viability inactive, p53null 32C kill inactive, PMP22 txn prim inconclusive, pS6 MEF inh inactive and p53null 39C kill inactive.
For O=S(=O)(Nc1cccc(-c2ccc(N3CCCCC3)nn2)c1)c1ccc(F)cc1F the results were OvCa metastasis inactive, S16 viability inactive, p53null 32C kill inconclusive, PMP22 txn prim inactive, pS6 MEF inh inactive and p53null 39C kill inconclusive.
For CCOCc1cc(CN2CCN(c3ccccc3OC)CC2)c(O)c2ncccc12 the results were OvCa metastasis inactive, S16 viability 3.16µM, p53null 32C kill inactive, PMP22 txn prim inconclusive, pS6 MEF inh inconclusive and p53null 39C kill 1.26µM.
Screening Cc1ccc(CSc2nc3cccnc3n2Cc2ccc(C(=O)NCCc3cccs3)cc2)cc1 returned OvCa metastasis inactive, S16 viability inactive, p53null 32C kill 4.47µM, PMP22 txn prim inconclusive, pS6 MEF inh inactive and p53null 39C kill 3.98µM.
Screening O=C(CSc1nc(=O)n(Cc2ccncc2)c2c1CCC2)Nc1cccc(F)c1 returned OvCa metastasis inactive, S16 viability inactive, p53null 32C kill inactive, PMP22 txn prim inconclusive, pS6 MEF inh inactive and p53null 39C kill inactive.
For CSc1n[nH]c(NCc2ccc(C)cc2)n1 the results were p53null 32C kill 20µM and p53null 39C kill 11µM.
C[C@@]12C[C@@]3(O)O[C@@H](O1)[C@]1(COC(=O)c4ccccc4)[C@@H]3C[C@@]12O[C@@H]1O[C@H](CO)[C@@H](O)[C@H](O)[C@@H]1O was read as OvCa metastasis inactive.
For CCOc1ccccc1NC(=O)c1c(NCc2ccc(C)o2)sc2c1CCC(C)C2 (stereo unspecified) the results were OvCa metastasis inconclusive, S16 viability inactive, p53null 32C kill inactive, PMP22 txn prim inactive, pS6 MEF inh inactive and p53null 39C kill inactive.
CC1(C)CC(=O)c2sc(NC(=O)c3cccs3)nc2C1 was read as p53null 32C kill 2.2µM and p53null 39C kill 1.1µM.
Cc1cc(OCCCc2c(C(=O)O)n(Cc3cccnc3)c3c(-c4c(COc5ccc(N6CCN([S+](C)(=O)[O-])CC6)cc5)nn(C)c4C)cccc23)cc(C)c1Cl was read as OvCa metastasis inactive.
CC(C)c1ccc(N2C(=O)CSC23C(=O)N(Cc2ccccc2)c2ccccc23)cc1 (stereo unspecified) was read as OvCa metastasis inactive, S16 viability inactive, p53null 32C kill inactive, PMP22 txn prim inconclusive, pS6 MEF inh inactive and p53null 39C kill inactive.
Screening CCCCN(CCCNC(=O)c1cc(Nc2ccc(OC)cc2OC)nc2ccccc12)Cc1ccccc1 returned OvCa metastasis inactive, S16 viability inactive, p53null 32C kill inactive, PMP22 txn prim inconclusive, pS6 MEF inh inactive and p53null 39C kill inconclusive.
Screening CS(=O)(=O)c1ncc(Cl)c(C(=O)N(Cc2ccc(Cl)cc2)Cc2ccco2)n1 returned OvCa metastasis inconclusive, S16 viability 4.47µM, p53null 32C kill inconclusive, PMP22 txn prim inconclusive, pS6 MEF inh 1.85µM and p53null 39C kill inconclusive.

Source: PubChem BioAssay
